PTAP TSG101 blk: blocks PTAP/TSG101 interaction to inhibit HIV-1 budding. Q99816. Fluorescence polarization, FITC-PTAP peptide / Tsg101 binding. Potency, µM (top dose mostly 115 µM), for the others: at the highest dose activity change, negative = inhibition, hits mostly inhibitors. 340,000 tested, under 10 active. AID 493005; active = well fitted inhibition curve with a large enough effect in the main read-out, with a control signal flat, not every such curve was filed as active; inconclusive = small, poorly fitted or top-dose-only effect, or effect the other way, or a change in a side signal; inactive = no such curve, though single readings can be large or run the other way; note: potency is the fitted concentration of half-maximal effect; % of control where 0% means no effect
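FP read-out: FITC-PTAP peptide, 50 nM final, binding Tsg101 binding domain, 10 uM final; 20 min, r.t.; 10 mM HEPES pH 7.5, 0.15 M NaCl, 0.01% Tween 20, 3 mM EDTA, 0.1 mM TCEP.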
RGS4 inh: human RGS4 inhibition | P49798 | Transcreener GDP fluorescence polarization, RGS4-accelerated GTP hydrolysis | Potency, µM (top dose mostly 114 µM), inactives show top-dose activity change, negative = inhibition, usual class: inhibitors | 0.039% of 390,000 active | AID 504845; note: potency is the fitted concentration of half-maximal effect; % is set by controls: 0 for no effect and ±100 for the full control effect; nearly all actives have a fitted effect of over 75% in size
Target sequence (P49798 whole entry, looked up): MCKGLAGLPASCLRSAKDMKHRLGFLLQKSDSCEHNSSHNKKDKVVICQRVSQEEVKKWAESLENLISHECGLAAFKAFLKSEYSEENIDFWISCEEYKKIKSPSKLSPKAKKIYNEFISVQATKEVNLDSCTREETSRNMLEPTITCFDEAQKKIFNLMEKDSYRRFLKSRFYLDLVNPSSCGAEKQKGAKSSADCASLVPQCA
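MLSMR compounds (23 nl, pin-transferred) preincubated 10 min at room temperature with a 500nM (2x) first reagent, then RGS4 at 900nM (2x) plus Transcreener GDP mix added; fluorescence polarization (620/688 nm) read before and after 90 min at 30 °C.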
MLL CXXC-DNA inh: inhibitors of human MLL CXXC domain-DNA interaction. MLL-CXXC / FITC-HOXA9 DNA fluorescence polarization. AID 2662. Q03164. Potency, µM (titrated, usually from 115 µM), inactives show top-dose activity change, negative = inhibition, usual class: inhibitors. 0.037% of 290,000 active; active = well fitted inhibition curve with a large enough effect in the polarisation, with a control signal flat, not every such curve was filed as active; inconclusive = small, poorly fitted or top-dose-only effect, or effect the other way, or a change in a side signal; inactive = no such curve, though single readings can be large or run the other way; the % refers to the polarisation; note: potency is the fitted concentration of half-maximal effect
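Purified MLL-CXXC (added from a 7 uM solution) was preincubated 5 min at ambient with pinned compounds in 50 mM Tris-HCl pH 7.5, 50 mM NaCl, 1 mM DTT, 0.05% BSA. Fluorescein-labeled HOX-A9 DNA (50 nM solution) followed, 30 min, then polarization read.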
Menin-MLL TR inh: displaces Texas Red mutant MLL peptide from human menin | O00255 | Menin + Texas Red MLL mutant peptide, fluorescence polarization | Potency, µM (top dose mostly 61.6 µM), for inactives: at the highest dose FP activity change, negative = inhibition, most hits filed as inhibitors | 0.23% of 270,000 active; active = well fitted inhibition curve with a large enough effect in the polarisation, with a control signal flat, not every such curve was filed as active; inconclusive = small, poorly fitted or top-dose-only effect, or effect the other way, or a change in a side signal; inactive = no such curve, though single readings can be large or run the other way; the % refers to the polarisation; note: potency is the fitted concentration of half-maximal effect; % of control where 0% means no effect
Target sequence (O00255 whole entry, looked up): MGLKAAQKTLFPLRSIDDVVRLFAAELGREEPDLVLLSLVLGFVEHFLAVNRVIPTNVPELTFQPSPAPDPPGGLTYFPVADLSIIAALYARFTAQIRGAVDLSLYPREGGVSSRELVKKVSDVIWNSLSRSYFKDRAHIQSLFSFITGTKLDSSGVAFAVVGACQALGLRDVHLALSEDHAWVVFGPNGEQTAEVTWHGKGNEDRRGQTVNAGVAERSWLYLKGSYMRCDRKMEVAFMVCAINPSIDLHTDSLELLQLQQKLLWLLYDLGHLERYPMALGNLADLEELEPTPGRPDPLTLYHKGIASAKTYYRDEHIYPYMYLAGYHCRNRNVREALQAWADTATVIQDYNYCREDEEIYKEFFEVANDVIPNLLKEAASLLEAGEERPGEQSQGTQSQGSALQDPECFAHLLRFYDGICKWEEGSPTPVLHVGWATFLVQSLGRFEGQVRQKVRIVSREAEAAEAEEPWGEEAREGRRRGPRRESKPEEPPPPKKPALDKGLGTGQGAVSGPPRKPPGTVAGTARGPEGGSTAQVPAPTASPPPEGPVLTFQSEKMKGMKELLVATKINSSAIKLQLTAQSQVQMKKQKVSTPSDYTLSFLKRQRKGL
ERG-DNA inh: ERG Ets/DNA interaction inhibition | P11308 | fluorescence polarization, His-ERG Ets domain / labelled DNA | Potency, µM (titrated, usually from 76.9 µM), for inactives: top-dose FP activity, negative = inhibition, most hits filed as inhibitors | 0.028% of 370,000 active | AID 624246; active = well fitted inhibition curve with a large enough effect in the polarisation, with a control signal flat; inconclusive = small, poorly fitted or top-dose-only effect, or effect the other way, or a change in a side signal; inactive = no such curve, though single readings can be large or run the other way; the % refers to the polarisation;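 note: polarization taken with two DNA probes labelled with fluorescein and Texas red; potency is the fitted concentration of half-maximal effect; % of control where 0% means no effect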
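His-tagged ERG Ets domain (1 uM in the protein solution; 300mM KCl, 50mM Tris-HCl, 1mM EDTA, 1mM DTT, pH 7.5) received compound, then a probe mix of 5 nM fluorescein-DNA and 100nM Texas-615-DNA. Fluorescence polarization was read for both dyes.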
Menin MLL FP FL: menin-MLL binding inhibition, fluorescein peptide; FP activity change, % at 61.4 µM; Fluorescence polarization, fluorescein-MLL peptide displacement from menin; 290,000 tested, under 10 active; AID 1766; active = well fitted curve in the direction sought with a large enough effect in the polarisation, not every such curve was filed as active; inconclusive = small, poorly fitted or top-dose-only effect, or effect the other way, or a change in a side signal; inactive = no such curve, though single readings can be large or run the other way; the % refers to the polarisation; note: % of control where 0% means no effect
MLL CXXC Fl: inhibitors of human MLL CXXC domain-DNA interaction; 70% of 200 active; shares compounds with MLL CXXC-DNA inh; MLL CXXC-DNA binding, fluorescein FP; Potency, µM (titrated, usually from 345 µM), for the others: at the top dose activity change, negative = inhibition, hits mostly inhibitors; note: potency is the fitted concentration of half-maximal effect; nearly all actives have a fitted effect of over 80% in size
MLL CXXC TxRed: disrupts human MLL CXXC domain binding to DNA, Texas Red. shares compounds with MLL CXXC-DNA inh. MLL CXXC-DNA binding, Texas Red fluorescence polarization. Potency, µM (titrated, usually from 345 µM), without a hit: at the top dose activity change, negative = inhibition, usual class: inhibitors. 40% of 200 active. AID 624161; note: potency is the fitted concentration of half-maximal effect; % is set by controls: 0 for no effect and ±100 for the full control effect; nearly all actives have a fitted effect of over 75% in size
MLL CXXC TRF: inhibitors of human MLL CXXC domain-DNA interaction, HTRF format | shares compounds with MLL CXXC-DNA inh | MLL CXXC-DNA binding, HTRF, biochemical | Potency, µM (top dose mostly 172 µM), inactives show at the highest dose activity change, negative = inhibition, most hits filed as inhibitors | 30% of 210 active | AID 624162; note: % is set by controls: 0 for no effect and ±100 for the full control effect; nearly all actives have a fitted effect of over 80% in size
Starred values were filed as active, the others as inactive; ? = inconclusive; / = no result given; [ ] = dose if it differs, or a comment. The entries come from a sample that favours hits as a whole. Unless noted, calls come from the whole dose curve; as a rule, active = well fitted inhibition curve with a large enough effect; inconclusive = small, poorly fitted or top-dose-only effect; inactive = no such curve, though single readings can be large or run the other way.

SMILES	PTAP TSG101 blk	RGS4 inh	MLL CXXC-DNA inh	Menin-MLL TR inh	ERG-DNA inh	Menin MLL FP FL	MLL CXXC Fl	MLL CXXC TxRed	MLL CXXC TRF
O=C(O)c1ccc(S(=O)(=O)/N=C2\C=C(Nc3ccccc3F)C(=O)c3ccccc32)cc1	-6.8%	-32.7%	?	?	3.3%	-19.8	113µM*	142µM*	-44.4%
CCN(CC)C(=O)[C@@]1(c2ccccc2)C[C@@H]1CN	/	/	-8.0%	-0.2%	/	-0.2	/	/	/
COc1cc(C=C2C(=O)c3ccccc3C2=O)cc(OC)c1OC	-0.7%	-20.3%	35.5µM*	14.1%	-4.0%	?	44.8µM*	142µM*	96.8µM*
COC(=O)c1ccc(CNC(=O)c2ccc(COc3ccccc3)cc2)cc1	-6.7%	-21.4%	19.4%	28.2µM*	0.5%	-27.9	/	/	/
COCCCNc1c2c3c(cccc3[nH]c1=O)C(=O)c1ccccc1-2	?	6.0%	?	31.6µM*	7.08µM*	?	0.565µM*	63.3µM*	24.8%
COc1cccc2c1C(=O)c1c(O)c3c(c(O)c1C2=O)C[C@@](O)(C(C)=O)C[C@@H]3O[C@H]1C[C@H](N)[C@H](O)[C@H](C)O1	?	?	10µM*	?	0.794µM*	?	5.65µM*	11.3µM*	376.3%
CCCN(CCc1cccs1)[C@H]1CCc2c(O)cccc2C1	/	/	16.5%	2.6%	/	1.2	/	/	/
CC1=NN(c2ccc(Cl)c(C(=O)O)c2)C(=O)/C1=C\c1ccc(-c2ccc(C(=O)O)cc2)o1	-3.6%	-30.8%	?	?	2.9%	2.0	28.3µM*	12.3%	-57.8%
Cc1nc(N=Nc2cc([N+](=O)[O-])ccc2Cl)c(COP(=O)(O)O)c(C=O)c1O	/	/	/	?	/	-2.1	/	/	/
CCC12OC(=N)C(C#N)(C1C)C(C#N)(C#N)C(c1ccccc1)O2 (stereo not given)	-2.5%	-4.9%	20µM*	-6.0%	-1.0%	-3.3	12.6µM*	22.5µM*	32.5%
CCN(CC)c1ccc2cc(-c3nc(-c4ccc(Cl)cc4Cl)cs3)c(=O)oc2c1	/	15.8%	/	/	3.0%	/	/	/	/
COc1cc(/C=C2/C(=O)NN(c3ccc(C)c(Cl)c3)C2=O)cc([N+](=O)[O-])c1O	-10.8%	-53.3%	?	?	-0.1%	1.1	79.7µM*	113µM*	33.3%
CNC(=O)c1cc(Nc2nnc(-c3ccc(C)c(S(N)(=O)=O)c3)c3ccccc23)ccc1OC	1.0%	-16.4%	?	4.8%	-2.8%	0.1	142µM*	14.3%	12.5%
COc1cccc(CNC(=O)c2ccc(COc3ccccc3)cc2)c1	/	21.4%	6.7%	/	-6.6%	/	/	/	/
CC1(C)OC(=O)C(=Cc2ccc(-c3ccc(Cl)c(C(=O)O)c3)o2)C(=O)O1	10.7%	?	28.2µM*	23.6%	10.5%	9.2	15.9µM*	56.5µM*	38.5µM*
CCCC(=O)OC[C@@H](OC(=O)CCC)[C@@H](OC(=O)CCC)[C@H](Cn1c2nc(=O)[nH]c(=O)c-2nc2cc(C)c(C)cc21)OC(=O)CCC	/	/	?	-21.0%	/	?	14.2µM*	?	22.6%
CCOC(=O)/C=C(\C)Sc1cc(O)c2ccccc2c1O	-2.2%	?	31.6µM*	/	1.5%	-7.2	?	?	19.3µM*
CC(C)N1CCN(c2ccc(C(=O)c3c(-c4ccc(O)cc4)sc4cc(O)ccc34)cc2)CC1	/	/	/	63.4%	/	-0.2	/	/	/
CC(=O)OCCn1c2nc(=O)[nH]c(=O)c-2nc2cc(C)c(C)cc21	?	-6.5%	?	-2.0%	35.5µM*	?	1.79µM*	2.4%	13.6%
O=C(Nc1ncnc2c1ncn2[C@@H]1O[C@@H]2COP(=O)(O)O[C@H]2[C@H]1O)c1ccccc1	/	/	/	-1.4%	/	-1.8	/	/	/
Cc1cc(-c2ccc(N=Nc3c(S(=O)(=O)O)cc4cc(S(=O)(=O)O)cc(N)c4c3O)c(C)c2)ccc1N=Nc1c(S(=O)(=O)O)cc2cc(S(=O)(=O)O)cc(N)c2c1O	/	/	25.1µM*	?	/	?	5.65µM*	7.11µM*	1.53µM*
CC[C@H](C)[C@H](NC(=O)[C@H](Cc1ccc(O)cc1)NC(=O)CNC(=O)[C@@H]1CCCN1C(=O)[C@H](CC(=O)O)NC(=O)[C@@H](N)CS)C(=O)NCC(=O)N[C@@H](CO)C(=O)N[C@@H](CCCN=C(N)N)C(N)=O	/	/	/	6.7%	/	-6.6	/	/	/
CC(C)C[C@@H](CC(=O)N[C@@H](CCCN)CC(=O)N[C@@H]1CCCC[C@H]1C(=O)N[C@H](CC(=O)N[C@@H](CCC(=O)O)CC(=O)O)CC(C)C)NC(=O)[C@@H]1CCCC[C@H]1N	/	/	/	1.9%	/	1.5	/	/	/
CCOC(=O)/C=C(\C)Sc1cc(=O)oc2ccccc12	0.9%	-11.6%[56.9 µM]	3.1%	-12.2%	-9.4%	4.4	/	/	/
CCC1OC2(C)OC(=N)C1(C#N)C(C#N)(C#N)C2c1ccccc1 (stereo not given)	-10.3%	-21.2%	10.2%	-7.1%	?	2.2	/	/	/
O=C(O)c1cccc(-n2cccc2C=C2C(=O)c3ccccc3C2=O)c1	0.0%	-32.0%	?	?	5.8%	7.9	179µM*	?	25.2%
O=C1/C(=N\S(=O)(=O)c2cccs2)C([n+]2cccc(Cc3ccccc3)c2)=C([O-])c2ccccc21	?	-18.0%	25.1µM*	/	?	?	142µM*	?	68.8%
CCC(C)c1ccc(NC(=O)NCc2cccnc2)cc1 (stereo not given)	-3.3%	-47.3%	?	16.1%	-6.5%	6.0	/	/	/
COC(C(=O)C(O)C(C)O)C1Cc2cc3cc(OC4CC(OC5CC(O)C(O)C(C)O5)C(O)C(C)O4)c(C)c(O)c3c(O)c2C(=O)C1OC1CC(OC2CC(OC3CC(O)C(OC)C(C)O3)C(O)C(C)O2)C(O)C(C)O1 (stereo not given)	-10.1%	-38.4%	/	/	/	/	/	/	/
CC(C)c1cccc2nc3c(c([Si](C)(C)C)c12)Cn1c-3cccc1=O	/	/	/	-17.1%	/	11.0	/	/	/

Compound activity from PubChem.
